Screening data deposited in PubChem BioAssay by National Center for Advancing Translational Sciences (NCATS).
The list is not random: actives were taken first. Their share in the collection is about 14%.
FBPA Giardia inh – Giardia lamblia aldolase inhibition; A8B2U2; purified Giardia FBPA; Potency, µM (highest dose often 59.6 µM), actives largely listed as inhibitors; 290,000 compounds, 0.71% hits; AID 2451; further: nearly all actives have a fitted effect of over 55% in size
Target sequence (A8B2U2 whole entry, looked up): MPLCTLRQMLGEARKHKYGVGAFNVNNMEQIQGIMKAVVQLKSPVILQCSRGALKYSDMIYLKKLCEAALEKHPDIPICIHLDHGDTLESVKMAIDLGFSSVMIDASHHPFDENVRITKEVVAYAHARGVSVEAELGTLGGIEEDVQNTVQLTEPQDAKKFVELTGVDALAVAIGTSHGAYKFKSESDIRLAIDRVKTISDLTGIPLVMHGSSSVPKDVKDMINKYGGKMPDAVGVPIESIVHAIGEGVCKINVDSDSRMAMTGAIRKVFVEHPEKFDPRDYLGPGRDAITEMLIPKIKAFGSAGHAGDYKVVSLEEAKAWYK
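Giardia FBPA (40 nM reagent) was preincubated 10 min at RT with compound (up to 57.5 uM final), then substrate plus GAPDH/TPI/NAD/arsenate coupling system with diaphorase/resazurin was added; resorufin fluorescence (525/598 nm) was read after 20 min.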
Pf growth 96h – inhibits malaria parasite growth, 96 h; P. falciparum luciferase reporter growth, 96 h; Potency, µM (top dose mostly 28.7 µM), actives largely listed as inhibitors; 320,000 compounds, 6.9% hits
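Erythrocytes infected with luciferase-expressing P. falciparum were dispensed at 2% hematocrit and 0.05% parasitemia (final), then incubated with compounds 96 hours at 37 C in 5% CO2. Luminescence after detection reagent addition reported growth.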
Sm TGR block – blocks Schistosoma mansoni thioredoxin glutathione reductase | Q962Y6 | purified TGR, DTNB reduction, TNB absorbance 405 nm | Potency, µM (doses to about 114 µM), usual class: inhibitors | 360,000 compounds, 3% hits; further: nearly all actives have a fitted effect of over 60% in size
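First, TGR (20 nM dispensed) and NADPH were mixed with compound. Second, a 15 min room-temperature incubation followed. Third, further NADPH and then DTNB were added to start the reaction. Finally, TNB absorbance was monitored kinetically.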
Pf growth 48h – inhibits P. falciparum growth in the first generation, 48 h; P. falciparum luciferase growth in erythrocytes, 48 h; Potency, µM (doses to about 28.7 µM), most hits filed as inhibitors; 310,000 compounds, 5.9% hits; AID 504832
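First compound was added to culture medium, then infected red cells at 0.1% parasitemia and 2% hematocrit (final). After incubation at 37 C under 5% CO2, luciferase detection reagent was dispensed and light output recorded.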
HCMV antiviral – human cytomegalovirus inhibition; HFF cells, HCMV-luciferase reporter, 72 h; hits give low values; activity change, negative = inhibition, % at 57.5 µM; 410,000 compounds, 4.5% hits; AID 1259415; in the data active means activity change below about -60%; inconclusive means no clear call, values can overlap the other calls; inactive means above about -39%
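Steps: HFFs plated, 16 h 37C; compounds added; HCMV-luciferase added to MOI 1 PFU/cell; 72 h 37C; OneGlo reagent, 5 min room temperature; luminescence read, normalized to controls.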
Each line names hits and unclear results; the compound was inactive in the other large screens. Unless noted, the call rests on the fitted dose curve; in most records, active means well fitted curve in the direction sought with a large enough effect; inconclusive means small, poorly fitted or top-dose-only effect, or another doubt; inactive means no such curve, though single readings can be large; an effect the other way counts as inactive or inconclusive.

COc1ccc2cc(C(=O)CS(=O)(=O)c3ccccc3)c(=O)oc2c1	Pf growth 96h 11.7µM (no result: FBPA Giardia inh)
COc1ccccc1CNC(=O)C1CCC(CNS(=O)(=O)c2ccc3c(c2)CCCC(=O)N3)CC1 (stereo not drawn)	none (no result: FBPA Giardia inh, Pf growth 96h, Pf growth 48h)
Cc1ccc(Cn2c(=N)c(C(=O)NCC3CCCO3)cc3c(=O)n4ccccc4nc32)cc1 (stereo not drawn)	Pf growth 96h inconclusive, Pf growth 48h inconclusive
CCCOc1ccc(C(=O)Nc2ccc(NC(=O)c3cccs3)cc2)cc1	none
Cc1cc(C)cc(NC(=O)c2cc(S(=O)(=O)NCCC3=CCCCC3)ccc2F)c1	none (no result: FBPA Giardia inh, Pf growth 96h, Pf growth 48h)
Cc1cc(NC(=O)c2cc(-c3ccco3)on2)nn1Cc1ccc(Cl)cc1	Pf growth 48h 6.6µM, HCMV antiviral inconclusive (no result: Pf growth 96h)
COC(=O)c1c(C)[nH]c(/C=N/Nc2ccccc2)c1C	Pf growth 96h inconclusive, Sm TGR block inconclusive, Pf growth 48h 5.2µM
CCCCCNC(=O)C1(C)CCc2nc3ccccc3n21 (stereo not drawn)	none (no result: FBPA Giardia inh, Pf growth 96h, Sm TGR block, Pf growth 48h)
Cc1ccc(/C=C/C(=O)O)cc1S(=O)(=O)Nc1ccc(C(=O)O)cc1	Sm TGR block 35µM
CCC1(CC)CNC(=O)NC1	none (no result: FBPA Giardia inh, Pf growth 96h, Sm TGR block, Pf growth 48h)
Cc1cc2cc(CNC(=O)COc3ccccc3)ccc2n1C	none
Cc1cc(N/N=C/c2c(O)ccc3ccccc23)nc(-c2ccccc2O)n1	Pf growth 96h inconclusive, Pf growth 48h 6.6µM
CC1(C)CO[C@@H](CC(=O)O)CN1	none (no result: FBPA Giardia inh, Sm TGR block, HCMV antiviral)
CN(Cc1ccccc1)C(=O)COC(=O)CCC(=O)c1ccc(Cl)cc1	none (no result: FBPA Giardia inh, Pf growth 96h, Sm TGR block, Pf growth 48h)
Cc1cc(C)n(-c2nc3ccccc3nc2Nc2cc(Cl)ccc2C)n1	none (no result: FBPA Giardia inh, Pf growth 96h, Pf growth 48h)
O=C1c2cccc3c(N4CCCCC4)ccc(c23)C(=O)N1c1cccc(O)c1	Pf growth 48h inconclusive, HCMV antiviral -83.7 (no result: Sm TGR block)
COc1ccc(C(=O)OCCN2CCN(C3=NS(=O)(=O)c4ccccc43)CC2)cc1OC	Pf growth 96h 8.3µM (no result: FBPA Giardia inh)
COc1ccc(Nc2c(-c3ccco3)nc3cccc(C)n23)cc1	Pf growth 96h 2.6µM
CCOC(=O)C1=C(c2ccccc2)NC(SC)=C(C#N)C1c1ccco1 (stereo not drawn)	Sm TGR block 35µM, Pf growth 48h inconclusive
O=C(CN1C(=O)COc2ccccc21)NCCCN1CCOCC1	none
Cc1c(N2CCCCC2)[nH]c2ccccc12	none (no result: FBPA Giardia inh, Pf growth 96h, Sm TGR block, Pf growth 48h)
COCC(=O)N1CCC2(CCCN(c3ccccn3)C2)CC1	none (no result: Pf growth 96h, Sm TGR block, Pf growth 48h, HCMV antiviral)
O=C(Cn1cnc2ccccc21)N/N=C/C(Br)=C/c1ccccc1	Pf growth 96h inconclusive, HCMV antiviral -66
Cc1ccc2nc(-c3ccccn3)cc(C(=O)Nc3ccc(S(=O)(=O)N4CCOCC4)cc3)c2c1	Pf growth 48h 13µM
CC1Nc2ncnc(N3CCN(c4ccccc4)CC3)c2N(Cc2ccc(Cl)cc2)C1=O (stereo not drawn)	Pf growth 96h 13µM, Sm TGR block inconclusive, Pf growth 48h 8.3µM (no result: FBPA Giardia inh)
Cc1ccc(-c2cc(=O)c3ccccc3[nH]2)cc1	Pf growth 96h inconclusive, Pf growth 48h inconclusive
Cc1cc(C)n2nc(SCC(=O)N3CCOCC3)nc2n1	none (no result: FBPA Giardia inh)
COc1ccc(C2CC(c3ccccc3)=NN2C(=O)COC(=O)C2(C)CC2(Cl)Cl)cc1 (stereo not drawn)	Pf growth 96h 9.3µM, Pf growth 48h inconclusive
COc1ccc(CCNC(=O)CS(=O)Cc2nc(-c3ccccc3Cl)oc2C)cc1OC (stereo not drawn)	Sm TGR block 56µM (no result: FBPA Giardia inh)
Cc1cccc(NC(=S)NCCc2ccccc2)n1	FBPA Giardia inh inconclusive, Pf growth 96h inconclusive, Sm TGR block inconclusive, Pf growth 48h inconclusive, HCMV antiviral -72
COc1ccc(NC(=O)c2ccccc2[N+](=O)[O-])cc1	Pf growth 96h inconclusive, HCMV antiviral inconclusive
COCCCN1CC(=O)N2C(c3cccc(OC)c3OC)c3[nH]c4ccccc4c3C[C@H]2C1=O (stereo partly drawn)	Pf growth 96h 12µM, Pf growth 48h 9.3µM
CC(C)(C)NC(=O)CSc1nnc(-c2ccncc2)n1Cc1ccccc1	none
Cc1cccc(C)c1-n1nnnc1C1(C)CCC(=O)N1Cc1cccc(C(F)(F)F)c1 (stereo not drawn)	none (no result: FBPA Giardia inh, Pf growth 96h, Sm TGR block, Pf growth 48h)
COC(=O)C1=C(C(=O)OC)[C@@H]2N(C)c3ccc(OC)cc3[C@@]23C[C@@H](C(=O)OC)N(S(=O)(=O)c2ccc(OC)cc2)C3=N1	Pf growth 96h inconclusive, Pf growth 48h 9.28µM
Cc1ccc(S(=O)(=O)N/N=C/c2ccc(C(=O)O)cc2)cc1	Pf growth 96h 11.7µM
COC(=O)c1nccnc1N	none (no result: FBPA Giardia inh, Pf growth 96h, Sm TGR block, Pf growth 48h)
COc1cc(/C=C/c2ccccc2)cc(OC)c1	none (no result: FBPA Giardia inh, Pf growth 96h, Sm TGR block, Pf growth 48h)
CCOC(=O)C1=C(c2ccccc2)OC(N)=C(C#N)C1c1cccnc1 (stereo not drawn)	Pf growth 96h inconclusive
